In PubChem BioAssay AID1445 (SRMLSC, 2008):
“And” between values parts separate entries of the source, which are not always exact repeats. Equal entries are not always repeated. In all, about 220,000 compounds went through this assay and about 910 (0.41%) were called active.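 The calls were made as follows: active = primary inhibition above the hit cutoff, then over 50% inhibition at one or more dose response concentrations (cut at about 23% in these data, passing the limit was not always enough); inconclusive = conflicting primary data, or primary hits not chosen for dose response; inactive = low primary inhibition, or under 50% at every dose.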 The entries come from a sample that favours actives as a whole. Results with a measured potency or affinity are listed apart. Some structures have more than one record in an assay (separate samples or runs), and their calls can disagree.

target: Aminopeptidase N (Plasmodium falciparum (isolate 3D7)) (UniProt O96935); test: malaria alanyl aminopeptidase activity blockers – biochemical, fluorogenic H-Leu-NHMec substrate, 1536-well (AID 1445); details: recombinant M1AAP, H-Leu-NHMec fluorogenic kinetic assay; at 30 µM, stronger effect = higher value unless noted;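 also: plate controls were DMSO full reaction for no effect and no enzyme background for full effect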
Sequence (O96935 whole entry, looked up): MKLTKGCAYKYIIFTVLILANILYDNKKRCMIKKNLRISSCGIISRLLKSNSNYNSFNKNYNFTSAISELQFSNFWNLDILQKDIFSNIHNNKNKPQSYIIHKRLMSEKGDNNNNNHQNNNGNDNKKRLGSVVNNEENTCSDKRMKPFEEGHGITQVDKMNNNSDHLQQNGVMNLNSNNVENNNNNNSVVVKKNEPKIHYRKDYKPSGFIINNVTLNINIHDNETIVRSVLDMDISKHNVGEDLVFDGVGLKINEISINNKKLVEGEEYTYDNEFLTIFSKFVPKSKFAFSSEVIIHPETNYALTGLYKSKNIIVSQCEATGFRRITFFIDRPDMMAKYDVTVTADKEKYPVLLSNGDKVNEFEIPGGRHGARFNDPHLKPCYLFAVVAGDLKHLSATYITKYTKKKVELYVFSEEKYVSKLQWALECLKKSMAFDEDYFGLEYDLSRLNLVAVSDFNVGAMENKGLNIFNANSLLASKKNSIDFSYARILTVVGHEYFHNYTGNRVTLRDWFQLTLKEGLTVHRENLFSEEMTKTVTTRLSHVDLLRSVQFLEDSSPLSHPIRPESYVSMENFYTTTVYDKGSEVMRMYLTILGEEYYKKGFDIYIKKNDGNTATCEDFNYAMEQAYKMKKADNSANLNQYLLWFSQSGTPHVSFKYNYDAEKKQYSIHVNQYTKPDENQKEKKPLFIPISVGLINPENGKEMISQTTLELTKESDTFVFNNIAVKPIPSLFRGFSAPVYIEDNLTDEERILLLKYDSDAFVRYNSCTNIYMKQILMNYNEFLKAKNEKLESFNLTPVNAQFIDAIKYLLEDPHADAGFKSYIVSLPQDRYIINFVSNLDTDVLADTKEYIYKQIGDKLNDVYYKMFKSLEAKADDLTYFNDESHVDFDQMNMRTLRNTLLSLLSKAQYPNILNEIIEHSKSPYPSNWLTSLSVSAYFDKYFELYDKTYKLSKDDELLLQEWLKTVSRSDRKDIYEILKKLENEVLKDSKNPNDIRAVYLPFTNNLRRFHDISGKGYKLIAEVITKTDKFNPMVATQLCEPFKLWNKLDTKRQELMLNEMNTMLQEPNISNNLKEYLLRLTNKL

| Compound | inhibition |
| --- | --- |
| Cn1cc(-c2nnnn2-c2ccc(Cl)cc2)c(=O)c2ccccc21 | -1.66% (inactive) |
| O=[N+]([O-])c1cc2c(cc1/C=N/NS(=O)(=O)c1ccc(Br)cc1)OCO2 | 3.45% (inactive) |
| O=C(Nc1ccc(C(=O)NN2C(=O)c3ccccc3C2=O)cc1)c1ccccc1 | 8.25% (inactive) |
| COc1cc(C2c3c(-c4ccccc4)n[nH]c3C(=O)N2c2ccc(C(=O)O)cc2)ccc1O (configuration not stated) | 14.8% (inactive) |
| O=C(c1cccs1)c1ccc(-c2cccs2)s1 | 15.2% (inactive) |
| Cc1ccccc1OCc1nc2ccccc2c(=O)n1NC(=O)c1ccco1 | 22.7% (inactive) |
| C#CCN1C(=O)S/C(=C/c2cc(C)n(CC)c2C)C1=O | 9.33% (inactive) |
| O=C(/C(=C/O)N=Nc1ccccc1)c1ccncc1 | 18.4% (inactive) |
| COc1cccc(C(=O)OCC(=O)c2c[nH]c3ccccc23)c1O | 6.87% (inactive) |
| COc1cccc(NC(=O)Cc2nnc(SCCOc3ccccc3)n2C)c1 | 8.03% (inactive) |
| CCc1ccc(N2CC(C(=O)Nc3cc(C)ccc3F)CC2=O)cc1 (configuration not stated) | 1.79% (inactive) |
| CCOC(=O)c1c(C)oc2ccc(NS(=O)(=O)c3cccs3)cc12 | 17.3% (inactive) |
| CN(C)C(=O)N1CCCC(C(=O)NCCc2ccccc2)C1 (configuration not stated) | 2.4% (inactive) |
| O=C(NC1CCN(C(=S)NCc2ccco2)CC1)C1CCCCC1 | 6.27% (inactive) |
| Cc1cccc(S(=O)(=O)c2c(N)n(Cc3ccco3)c3nc4ccccc4nc23)c1 | 20.6% (inactive) |
| Nc1cc(-c2ccccc2)nn1Cc1ccc(Cl)cc1 | 25.7% (active) |
| CCOC(=O)c1ccccc1NC(=O)c1cn(-c2ccc(C)c(C)c2)c(=O)c2ccccc12 | 1.24% (inactive) |
| CC(C)(C)c1ccc(C(=O)NNC(=O)c2ccc(Cl)cc2)cc1 | 0.45% (inactive) |
| CCOC(=O)c1ccc(-n2c(C)nc3ccccc3c2=O)cc1 | 3.03% (inactive) |
| COc1ccc(C2/C(=C(/O)c3ccccc3)C(=O)C(=O)N2CCO)cc1 (configuration not stated) | 2.56% (inactive) |
| CCc1nnc(NS(=O)(=O)c2ccc(NC(=S)NC(=O)/C=C/c3ccc(OC)cc3)cc2)s1 | 2.25% (inactive) |
| Cc1ccc(NC(=O)CSc2nnc(-c3ccco3)c(-c3ccco3)n2)cc1 | 25% (active) |
| O=c1[nH]c2cc(Cl)c([N+](=O)[O-])nc2[nH]1 | 11.7% (inactive) |
| COC(=O)c1cc(Br)c(N)cc1OC | -6.6% (inactive) |
| CCCCN(CC)Cc1c(O)ccc2c(-c3ccccc3)cc(=O)oc12 | 4.82% (inactive) |
| N#Cc1cc2c(nc1SCc1ccccc1)CCCC2 | 5.77% (inactive) |

| Compound | inhibition |
| --- | --- |
| COc1ccccc1C(=O)NNC(=O)c1ccc(Cl)cc1 | -4.03% (inactive) |
| COc1ccccc1NC(=O)CN1CCN(C(=O)c2ccco2)CC1 | 1.53% (inactive) |
| C=CCNc1ncnc2c1ncn2C1OC(CO)C(O)C1O (configuration not stated) | -2.12% (inactive) |
| COc1ccc(-n2nnnc2SCC(=O)N2CCCC2)cc1OC | 0.63% (inactive) |
| O=S(=O)(NCC(c1cccnc1)N1CCN(c2ccc(F)cc2)CC1)c1cccs1 (configuration not stated) | -1.2% (inactive) |
| O=C(NCc1ccccc1)c1cc(-c2cccs2)on1 | -3.95% (inactive) |
| Cc1cc(Cl)ccc1OCC(=O)OC(C)C(=O)NC(N)=O (configuration not stated) | -2.23% (inactive) |
| CCOc1ccc(NC(=O)c2ccccc2OC)cc1 | 5.95% (inactive) |
| CC1CCCN(C(=O)CSc2nnc(-c3ccc(S(=O)(=O)N4CCOCC4)cc3)n2C)C1 (configuration not stated) | 0.7% (inactive) |
| Cc1c(C(=O)NCc2ccccn2)oc2ccc(S(=O)(=O)N3CCOCC3)cc12 | -1.02% (inactive) |
| Cc1oc2c(C)c3oc(=O)c4c(c3cc2c1C)CCC4 | 9.19% (inactive) |
| O=C(CNC(=O)c1ccc(F)cc1)N/N=C/c1cc(Br)ccc1OCc1ccccc1 | 0.24% (inactive) |
| O=C(Cc1cccs1)Nc1nnc(-c2ccccc2)s1 | 8.23% (inactive) |
| CS(=O)(=O)N1CCC(C(=O)NCc2ccc3c(c2)OCO3)CC1 | 21.2% (inactive) |
| COc1ccc(/C=C2\N=C(SC)SC2=O)cc1OC | -0.19% (inactive) |
| COC(=O)COC(=O)c1ccc(-n2nnnc2SC)cc1 | -3% (inactive) |
| CCCCCn1c(-c2ccco2)nc2nc3ccccc3nc21 | 13% (inactive) |
| COCCn1c(=NC(C)=O)sc2cc([N+](=O)[O-])ccc21 | 1.15% (inactive) |
| Cc1c(N=Cc2ccncc2)c(=O)n(-c2ccccc2)n1C | 1.24% (inactive) |
| Cc1ccc(C(=O)NCC(=O)OCC(=O)NCCc2ccccc2)s1 | 0.53% (inactive) |
| Cc1ccc(Cl)cc1NC(=O)COC(=O)C1CC1 | -9.09% (inactive) |
| Cc1cc(C(=O)COC(=O)c2nccnc2N)c(C)n1C | 6.62% (inactive) |
| CCOP(=O)(O)c1cccc(OCCOCCOc2cccc(P(=O)(O)OCC)c2)c1 | -1.13% (inactive) |
| CCC(c1nnnn1Cc1ccco1)N1CCC(C(N)=O)CC1 (configuration not stated) | 10.1% (inactive) |
| Brc1c(CSc2nncn2-c2ccccc2)nc2ncccn12 | 9.69% (inactive) |
| COc1ccccc1NC(=O)C1=C(C)NC(=O)NC1c1ccccc1F (configuration not stated) | 5.11% (inactive) |

| Compound | inhibition |
| --- | --- |
| Cc1ccccc1C(=O)NC1CCN(CC(=O)Nc2ccc3c(c2)OCCO3)CC1 | -1.09% (inactive) |
| c1ccc(-c2ccc(CN3C[C@@H]4C(c5ccccc5)C5(c6ccccc6)CC4(C5)[C@H]3c3ccccc3)cc2)cc1 (some centres not stated) | -2.33% (inactive) |
| CC(C)(C)C(=O)Nc1ccc(S(=O)(=O)Nc2ccccn2)cc1 | 4.68% (inactive) |
| CSc1nc(-c2ccccc2)c(C#N)c(=O)[nH]1 | 2.21% (inactive) |
| Cn1c(SCC(=O)N(Cc2ccccc2)C(C)(C)C)nc2ccccc21 | -3.33% (inactive) |
| Cc1nn(-c2ccccc2)c(Cl)c1/C=C1\SC(=S)N(C)C1=O | -0.16% (inactive) |
| NNC(=O)c1cc2c(s1)-c1cc(Cl)ccc1SC2 | 3.34% (inactive) |
| COc1ccc(-c2ccc(N(C)C)cc2)cc1[C@H]1[C@H]2C=CC[C@@H](C)[C@@H]2C(=O)N1Cc1ccccc1 | 0.52% (inactive) |
| Cc1ccc(NC(=O)CN2C(=O)c3ccccc3C2=O)nc1 | 1.04% (inactive) |
| CC(=O)NN1C(=O)/C(=C\c2ccccc2)SC1=S | 12.8% (inactive) |
| Cn1c(O)c(C=NCC2CCNCC2)c(=O)n(C)c1=O | -0.42% (inactive) |
| O=C(NNS(=O)(=O)c1ccccc1F)c1sccc1-n1cccc1 | 1.58% (inactive) |
| Cc1c(N=Cc2nc3ccccc3n2C)c(=O)n(-c2ccccc2)n1C | 27.3% (active) |
| CC1=CCC2C(=O)N(c3ccc(S(N)(=O)=O)cc3)C(=O)C2C1 (configuration not stated) | 2.35% (inactive) |
| CCC(C)c1ccc2oc(-c3ccc(NC(=O)Cn4cnc5c(=O)n(C)c(=O)n(C)c54)cc3)nc2c1 (configuration not stated) | 17.4% (inactive) |
| Cc1ccc(CCNS(=O)(=O)c2cnc[nH]2)cc1 | 1.38% (inactive) |
| O=[N+]([O-])c1cc(Cl)ccc1-c1nc(-c2ccncc2)no1 | 3.23% (inactive) |
| Cc1csc(SCC(=O)Nc2cccc(S(=O)(=O)N3CCOCC3)c2)n1 | 0% (inactive) |
| CCOC(=O)c1cnc(Nc2nc3ccccc3o2)nc1C | 0.38% (inactive) |
| COc1ccc(C(=O)/C(=C/c2cccs2)c2nc3ccccc3o2)cc1 | 15.5% (inactive) |
| O=C(/C=C/c1ccc(S(=O)(=O)N2CCOCC2)cc1)NCc1ccc(Cl)cc1 | -0.73% (inactive) |
| COc1ccc(OC)c(-n2c(SCC(=O)NCc3ccco3)nnc2-c2c[nH]c3ccccc23)c1 | 24.5% (active) |
| Cc1noc(NS(=O)(=O)c2ccc(NC(=O)c3ccc(OC(C)C)cc3)cc2)c1C | 4.64% (inactive) |
| COc1ccccc1NC(=O)C1CCCN(S(=O)(=O)c2cnc[nH]2)C1 (configuration not stated) | 1.4% (inactive) |
| CC(Cc1cccs1)NC(=S)Nc1ccc(Cl)c(Cl)c1 (configuration not stated) | -3.88% (inactive) |
| CC1=CC(c2ccc(Cl)cc2)n2nc(N3C(=O)CCC3=O)nc2N1 (configuration not stated) | 14.2% (inactive) |

| Compound | inhibition |
| --- | --- |
| COc1ccc(C(=O)NNC(=O)CSc2nnc(-c3cccnc3)n2C)cc1 | 10.3% (inactive) |
| CCC(O)(CC)C(=O)N/N=C/c1cc(Br)cc(Br)c1O | 30.1% (inactive) |
| COc1cc(/C=N/NC(=O)C2c3ccccc3Oc3ccccc32)ccc1O | 3.49% (inactive) |
| CCCn1nnc(NC(=S)NC(=O)C(C)(C)C)n1 | 7.37% (inactive) |
| Cc1c2cc(O)c(=O)cc-2oc2cc(O)c(O)cc12 | 24.7% (active) and 6.57% (inactive) |
| CC(C)C[C@H](NC(=O)c1nc[nH]c1C(=O)N1CCN(C(=O)OC(C)(C)C)CC1)C(=O)OC(C)(C)C | 14.4% (inactive) |
| COC(=O)c1c[nH]n2c(=O)c(Cl)c(C)nc12 | 0.19% (inactive) |
| CCCCN(CC)S(=O)(=O)c1ccc2c(c1)CCCN2C(C)=O | -2.36% (inactive) |
| CC(=O)Nc1c(C(=O)c2ccccc2)oc2ccccc12 | 10.6% (inactive) |
| Cc1nc(SCC(=O)O)c2oc3ccccc3c2n1 | 3.31% (inactive) |
| O=c1c(Cc2ccc(Cl)cc2)c(O)ccn1Cc1ccccc1 | 1.46% (inactive) |
| C=C(C)C(=O)Nc1cccc(C2=NOC3(C2)C[C@@H](C(N)=O)N(C(=O)c2ccc(Cl)cc2)C3)c1 (some centres not stated) | 4.17% (inactive) |
| COC(=O)c1ccccc1NC(=O)Cn1cnc2ccc(S(=O)(=O)N3CCC(C)CC3)cc2c1=O | 20.3% (inactive) |
| Cc1ccc(CN2CCN(C(=O)C3CCCO3)CC2)cc1 (configuration not stated) | -1.62% (inactive) |
| CC(C)Cc1nnc(NC(=O)CSc2nc(O)c(-c3ccccc3)c(=O)[nH]2)s1 | 4.36% (inactive) |
| O=C(NNC(=O)c1ccccc1O)c1ccco1 | 5.04% (inactive) |
| N/C(Cc1nc(-c2ccc(Br)cc2)cs1)=N\O | 1.76% (inactive) |
| Cc1ccc(NC(=O)N2CCC(C(=O)NCc3ccccc3)CC2)cc1 | 26.3% (active) |
| O=C(NC1CCCC1)C1CCC(=O)N1C1CCCC1 (configuration not stated) | 6.41% (inactive) |
| N#Cc1cc2c(nc1SCc1ccccc1)CCCCC2 | 5.06% (inactive) |
| Nn1c(SCC(=O)NC2CCCCC2)nnc1-c1ccccc1 | 3.83% (inactive) |
| O=C(O)c1c2c(nc3ccc(S(=O)(=O)N4CCC(C(=O)NC5CCCCCC5)CC4)cc13)CCCC2 | 23.1% (inactive) |
| COc1ccc(/C=C/C(=O)c2ccccc2)c(OC)c1 | 10.2% (inactive) |
| CN1C(=O)S/C(=C/c2ccccc2OCc2ccc(C(=O)O)cc2)C1=O | 6.59% (inactive) |
